Sampled rows, rich in hits. Any-hit rate of the full collection: about 3.4%.
MITF inh: human MITF inhibition, primary screen | 0.91% of 650,000 active | inhibition, % at 2.6 µM | O75030 | AlphaScreen MITF homodimerization, bead proximity signal; in the data active = inhibition above about 50%
Target sequence (O75030 whole entry, looked up): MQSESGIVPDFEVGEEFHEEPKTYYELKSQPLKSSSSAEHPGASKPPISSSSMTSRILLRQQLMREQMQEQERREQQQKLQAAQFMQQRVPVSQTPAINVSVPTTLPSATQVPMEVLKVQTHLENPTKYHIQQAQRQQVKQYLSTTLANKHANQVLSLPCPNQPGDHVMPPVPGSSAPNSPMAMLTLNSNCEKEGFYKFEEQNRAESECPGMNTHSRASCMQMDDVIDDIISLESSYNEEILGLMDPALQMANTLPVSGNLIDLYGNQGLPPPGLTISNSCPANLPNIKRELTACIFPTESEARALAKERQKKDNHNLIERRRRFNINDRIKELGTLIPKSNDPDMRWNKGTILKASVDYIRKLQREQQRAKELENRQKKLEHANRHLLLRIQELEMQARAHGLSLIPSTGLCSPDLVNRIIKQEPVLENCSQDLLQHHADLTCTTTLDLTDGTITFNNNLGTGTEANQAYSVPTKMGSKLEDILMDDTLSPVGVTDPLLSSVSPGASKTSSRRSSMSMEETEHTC
GPR151 activ: activators of human GPR151 | Q8TDV0 | PathHunter beta-arrestin GPR151 cells, luminescence | activation, % at 11.2 µM | 1% of 650,000 active | AID 1508602; in the data active = activation above about 4.9%
TEAD-YAP block: TEAD-YAP interaction inhibition; HEK-TIYL cells, TEAD-Gal4/YAP UAS-luciferase luminescence; inhibition, % at 9.12 µM; 1.4% of 640,000 active; AID 1259422; in the data active = inhibition above about 32%
FBW7 act: activators of human E3 ligase FBW7. AlphaScreen FBW7–phospho-cyclin E peptide binding, activator screen. normalized activity (activation), % at 26.1 µM. 0.13% of 650,000 active; in the data active = normalized activity above about 1.9%;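 note: purified mutant Fbw7 with reduced substrate affinity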
Of the large screens only hits and unclear results are named; the others gave an inactive call.

O=C(NCc1ccco1)C1CC(=O)N(c2ccc(F)cc2)C1 (stereo not drawn)	none
O=C(CCCc1ccccc1)c1ccc2c(c1)OCCO2	TEAD-YAP block 90.7
COc1cc2nc(N(C)C)nc(N)c2cc1OC	TEAD-YAP block 61
O=C(Nc1c2c(nn1-c1ccc(Cl)cc1)CS(=O)(=O)C2)c1ccc(Cl)cc1	none
Cc1ccc(-c2cc(-c3ccccc3)no2)c(O)c1	TEAD-YAP block 51.9
O=C(N[C@H]1C[C@H]2C(=O)N[C@@H](CO)C(=O)N2C1)c1cc(F)c(F)cc1F	none
CCCCc1c(C)[nH]c2c(OC)cccc2c1=O	none
Cc1ccc(/C=N/NC(=O)c2nc(Cl)c(Cl)c(N)c2Cl)s1	none
O=C(CCc1ccccc1)Nc1ccc2c(c1)C(=O)NC2=O	none
c1ccc(-c2nc3cnccn3c2NCc2ccc3c(c2)OCO3)cc1	none
COCCNC(=O)C(OC(=O)c1ccco1)c1ccccc1OC (stereo not drawn)	FBW7 act 1.9
c1ccc(Cn2c(C3COc4ccccc4O3)nc3ncc(-c4ccncc4)cc32)cc1 (stereo not drawn)	TEAD-YAP block 47
CN(C)c1ccc(C(=C2C=CC(=[N+](C)C)C=C2)c2ccc(N(C)C)cc2)cc1	MITF inh 92, TEAD-YAP block 89
COc1ccc2oc(C(=O)c3ccccc3)c(NC(C)=O)c2c1	none
C=CC1=C(C)c2cc3[n-]c(cc4nc(cc5[n-]c(cc1n2)c(C)c5CCC(=O)O)C(CCC(=O)O)=C4C)c(C)c3C=C.[Zn+2]	none (no result: TEAD-YAP block)
Cc1ccc2nc(Nc3nc(C)c(C)c(=O)[nH]3)nc(C)c2c1	none
CCN(CC)CCCNCC(=O)N1c2ccccc2Sc2ccccc21	TEAD-YAP block 40.1
COc1ccc(C)cc1NS(=O)(=O)c1ccc(SC)cc1	none
C=CCOC(=O)c1[nH]c2c(c1C)C(=O)CC(c1ccc(OC)c(OC)c1)C2 (stereo not drawn)	none
COc1ccc(-c2cnn3c(N4CCCCC4CCO)ccnc23)cc1OC (stereo not drawn)	TEAD-YAP block 38
CC(=O)N(Cc1ccccc1)C1=C(N2CCCCC2)C(=O)c2ccccc2C1=O	none
Cc1ccc(S(=O)(=O)C(CNS(=O)(=O)c2ccccc2)c2cccs2)cc1 (stereo not drawn)	none
CCOc1ccc(-c2cc(C(=O)N/N=C/c3ccc(F)cc3)[nH]n2)cc1	TEAD-YAP block 41
COc1ccc(N2C(N)=C(C#N)C(c3ccc(OC)c(OC)c3)C3=C2CCCC3=O)cc1 (stereo not drawn)	TEAD-YAP block 62
COc1cc(-c2cn[nH]c2)cc2c(=O)[nH]c([C@@H](N)Cc3cccc(F)c3)nc12	TEAD-YAP block 67.8
CC(C)c1nc(N2CCN(C(=O)Nc3ccccc3)CC2)c(C#N)c2c1COC(C)(C)C2	none
N/C(=N\O)c1ccc(NC(=O)c2ccccn2)cc1	TEAD-YAP block 32
CCCOc1ccccc1/C=C1\SC(=S)N(CCC(=O)O)C1=O	none
COCCCNC(=O)c1cccn2c(=O)c3cc4ccccc4cc3nc12	TEAD-YAP block 35.7
CC(C)n1cnc2c(Nc3ccc(N4CCOCC4)cc3)nc(Nc3nc4ccccc4n3C)nc21	TEAD-YAP block 33
COc1cccc(-n2cc(-c3cc4ccccc4oc3=O)[nH]c2=S)c1	TEAD-YAP block 94.8
CCOC(=O)C1CCCN(c2c(NCCN3CCCCCC3)c(=O)c2=O)C1 (stereo not drawn)	none
O=C(CCl)Nc1ccc(N2CCCCC2)cc1	none
COc1cccc(/C=N/NC(=O)c2cccs2)c1	none
Cc1ccc(Nc2nnc(C(C)(C)C)c(=O)[nH]2)cc1C	none
COc1cc(/C=C2/C(=O)N(C)c3ccccc32)cc(OC)c1O	TEAD-YAP block 41
Cc1ccnc(NC(c2ccc(C(C)(C)C)cc2)c2ccc3cccnc3c2O)c1 (stereo not drawn)	none
O=C(Cn1nnnc1CN1CCCCCC1)N1CCC[C@H]1CO	none
O=C(CN1C(=O)c2cccc3cccc(c23)C1=O)OCc1cccc2c1OCO2	none
CC(=O)O[C@H]1C(=O)[C@@]2(C)[C@H]([C@H](OC(=O)[14c]3[14cH][14cH][14cH][14cH][14cH]3)[C@]3(O)C[C@H](OC(=O)[C@H](O)[C@@H](NC(=O)c4ccccc4)c4ccccc4)C(C)=C1C3(C)C)[C@]1(OC(C)=O)CO[C@@H]1C[C@@H]2O	none (no result: TEAD-YAP block)
OC(CN1CCC(c2nc3ccccc3o2)CC1)c1ccccc1 (stereo not drawn)	none
Cc1nc(SCc2ccc(OC(C)C)cc2)n[nH]1	TEAD-YAP block 95
Cc1cnc(Nc2ccc3ncccc3c2)nc1Nc1ccc(N2CCOCC2)cc1	TEAD-YAP block 47
COc1cncc(-c2cnc3ccc(NC4CCOCC4)nn23)c1	TEAD-YAP block 42.4
CC(O)CNCC(=O)Nc1ccc(Cl)cc1F (stereo not drawn)	none
COC(=O)c1ccccc1NC(=O)COc1ccc(F)cc1	none
CCNc1nc(NCCN2CCOCC2)c2ncn(-c3ccccc3)c2n1	none
c1ccc(CNc2ncnc3ccccc23)cc1	TEAD-YAP block 51
CCOC(=O)c1c(N)sc2c1CCC/C2=N\O	TEAD-YAP block 53
O=C(NCc1cccnc1)c1c[nH]c(=O)[nH]c1=O	none
O=C1CCCN1CCCNc1nc(Nc2ccccc2)nc2c1ncn2-c1ccsc1	TEAD-YAP block 65.1
COc1ccc(/C=N/Nc2ncccc2[N+](=O)[O-])c(OC)c1	TEAD-YAP block 69
CC(NC(=O)C1=CC(c2cccs2)=NS(=O)(=O)N1C)c1ccccc1 (stereo not drawn)	none
CC1=C/C(=C/c2ccco2)C(=O)O1	MITF inh 65
O=C(N/N=C/c1cccs1)c1cc(-c2cccs2)[nH]n1	none
COc1cccc(CN2CCN(Cc3c[nH]c4ccccc34)CC2)c1	none
COCc1cc(=O)[nH]c(Nc2nc3ccccc3s2)n1	none
Nc1nc2ccccc2n1C(=O)c1ccc(F)cc1	TEAD-YAP block 52.0
COc1cccc(CNC(=O)C(=O)NCC2CCCN2S(=O)(=O)c2ccc(C)cc2)c1 (stereo not drawn)	TEAD-YAP block 40.5
COc1cccc(/C=N/NC(=O)COc2ccc3ccccc3c2)c1	none
Cc1ccc2c(c1)cc(CN(Cc1ccco1)C(=O)N(C)C)c1nnnn12	none
COc1ccc2cc(CN(CC3CCCO3)C(=O)Nc3ccccc3OC)c(=O)[nH]c2c1 (stereo not drawn)	TEAD-YAP block 53.8
Cc1ccc(C)c(OCC(=O)Nc2ccccc2C(N)=O)c1C	TEAD-YAP block 48
O=C(c1ccc(-n2cccc2)cc1)N1CCC(c2nnc(-c3ccco3)o2)CC1	FBW7 act 2.2
Cc1cc(NC(=O)CSc2nc3ccccc3c3nc(CCc4c[nH]c5ccccc45)nn23)n[nH]1	TEAD-YAP block 61
CCOc1ccc(S(=O)(=O)Nc2ccc(OC)c(OC)c2)cc1	TEAD-YAP block 57
COc1ccc(S(=O)(=O)N(CC(=O)NCc2ccccc2C)c2ccccc2)cc1	none
CCOc1ccc(CN2CCc3nnc(CCNC(=O)c4ccco4)n3CC2)cc1	none
COCCNC(=O)c1oc2ccc3c(c2c1C)C(=O)CC1(CCCCC1)O3	none
COc1cc(NC(=O)c2cccc(-n3cc(Nc4nnnn4-c4ccccc4)cn3)c2)ccc1N1CCOCC1	TEAD-YAP block 32
COc1cccc(/C=N/Nc2ncccc2[N+](=O)[O-])c1O	TEAD-YAP block 98
CC(=O)Nc1ccc(C(=O)CSc2nc(N)cc(=O)[nH]2)cc1	none
OC[C@@H]1CCCN1c1ccnc2c(-c3ccc(O)cc3)cnn12	TEAD-YAP block 95
COc1ccccc1-n1c(C)cc(/C=C2\C(=N)N3N=CSC3=NC2=O)c1C	TEAD-YAP block 75
COc1cccc(CC2(CO)CCCN(Cc3c(C)nc4sccn34)C2)c1 (stereo not drawn)	TEAD-YAP block 41.2

Bioassay records as filed in PubChem.
